Measurements as given in PubChem BioAssay (NCATS).
Results filed as inconclusive are left out. A number with no mark means an inactive call. Calls follow the shape of the dose curve; as a rule, active = well fitted activation curve with a large enough effect; inconclusive = small, poorly fitted or top-dose-only effect; inactive = flat fitted curve, though single readings scatter. Bridge positions count the residues as written; N and C are the ends. Square brackets hold non-standard residues; d marks the D form. Side chains are listed from the residue outwards. Peptide text beside a SMILES is read from it. * marks the point of attachment. Phg(4-OMe) = COc1ccc([C@H](N)C(=O)O)cc1; d(aIle) = CC[C@H](C)[C@@H](N)C(=O)O; d(aThr) = C[C@@H](O)[C@@H](N)C(=O)O; NMeF = CN[C@@H](Cc1ccccc1)C(=O)O; Isobutyryl = CC(C)C(=O)*

Assay: HEK293 18hr Apoptosis Induction qHTS against the NCATS CANVASS Library (AID 1347357); also: 0% is about no effect
Conditions: HEK293 caspase-3/7 Caspase-Glo luminescence; series mostly up to 46.1 µM; caspase activation: at the top concentration
How it was run: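 HEK293 cells (500/well, DMEM + 10% FBS) treated with an 11-point series for 18 h at 37 degrees C. Caspase-3/7 activity read by Caspase-Glo luminescence after 15 min at room temperature.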

Row | SMILES | caspase activation
1 | CC(C)=CCC[C@]12c3cc4c(cc3CC[C@@]1(C)[C@H](C)CC[C@@H]2O)[nH]c1ccccc14 | 1.94%
2 | C/C=C/C1C=CC2CC(C)CC(C)C2C1C(=O)CC(=O)NC(CO)C/C=C/CCCCC (stereo unspecified) | 12.3%
3 | C=C1CC[C@@H](Br)C(C)(C)[C@]12CC=C(C)C(=O)C2 | 7.54%
4 | C=CC(CCCCC)C1C(=O)NC(=O)C1C(=O)C1C(/C=C/C)C=CC2CC(C(=O)O)CC(C)C21 (stereo unspecified) | -1.7%
5 | C=C[C@@]1(C)CC[C@@H]([C@H](C)C(=O)/C=C/C(C)(C)O)O1 | 0.53%
6 | O=C1CC2OCC=C3CN4C5CC3C2[C@@H]2N1c1ccccc1[C@]52C[C@@H]4C1=C[C@H]2C3CC4N(CC[C@@]45c4ccccc4N(C1=O)[C@@H]25)C/C3=C/CO (stereo partly specified) | 8.79%
7 | C=C1CC[C@@H](O[C@H]2C[C@@](O)([C@H](C)NC(=O)c3[nH]c(C)c(Cl)c3Cl)[C@H](O)[C@@H](C)O2)[C@@H]2C=C[C@H](C)C(/C(O)=C3/C(=O)[C@H](C(C)C)N([C@@H]4O[C@H](C)[C@H](OC(N)=O)[C@H](OC(C)=O)[C@@H]4OC)C3=O)[C@@H]12 (stereo partly specified) | 5.86%
8 | CC[C@H](C)[C@H]1NC(=O)[C@@H](NC(=O)C(C)C)[C@@H](C)OC(=O)[C@H](COC(=O)CNC(C)=O)NC(=O)[C@@H]([C@@H](C)O)NC(=O)[C@H](Cc2ccccc2)N(C)C(=O)[C@H](c2ccc(OC)cc2)NC1=O (Isobutyryl-T[d(aIle)][Phg(4-OMe)][NMeF][d(aThr)]S([Gly-Ac]); ester 1-C) | 7.05%
9 | C=C(C)CC[C@H](Cc1c(O)cc(O)c2c1O[C@H](c1ccc(O)cc1)CC2=O)C(=C)C | 1.87%
10 | COc1c(O)cc2c(c1O)C(=O)c1c(coc1C)C2=O | 3.02%
11 | C[C@]12CC[C@]3(C1)[C@H](CC2=O)C[C@@H](OC(=O)c1ccccc1)[C@H]1[C@](C)(C(=O)O)CCC[C@@]13C | 9.41%
12 | Cc1occ2c1C(=O)c1c(cc(O)c(O)c1O)C2=O | 0.863%
13 | COc1ccc2[nH]c3c(c2c1)CCN1C[C@H]2C[C@@H](OC(=O)c4cc(OC)c(OC)c(OC)c4)[C@H](OC)[C@@H](OC)[C@H]2C[C@H]31 | 18.5%
14 | C=C[C@](Cl)(CBr)CCC=C(C)C | 2.14%
15 | CC(=O)O[C@H]1c2ccccc2-c2c3c(cc4c2[C@@H]1N(C(C)=O)CC4)OCO3 | 3.35%
16 | C=CC(CCCCC)C1C(=O)NC(=O)C1C(=O)C1C2C(C)CC(C(=O)O)CC2CC1(O)C(=O)/C=C/C (stereo unspecified) | 1.41%
17 | O[C@H]1c2ccccc2-c2c3c(cc4c2[C@@H]1NCC4)OCO3 | 1.68%
18 | C[C@]12CCC[C@](C)(C(=O)O)[C@@H]1CC[C@@]1(C)c3cocc3CC[C@H]21 | -1.25%

Row | SMILES | caspase activation
19 | COc1cc(C2OCC3C(c4ccc(O)c(OC)c4)OCC23)ccc1O (stereo unspecified) | 1.93% [at 9.19 µM]
20 | C[n+]1cc2cc(C(N)=O)[nH]c3c(=N)c(Cl)c(N)c1c23 | -2.38%
21 | COc1cc2c(c(O)c1O)C(=O)c1c(coc1C)C2=O | 6.52%
22 | CCC(=O)N[C@@H](C[C@H](C)C(Cl)(Cl)Cl)C(=O)N1C(=O)C=C(OC)[C@@H]1CC(C)C | 3.15%
23 | O=c1cc(-c2ccc(O)c(O)c2)oc2cc(O[C@@H]3O[C@H](CO)[C@@H](O)[C@H](O)[C@H]3O)cc(O)c12 | -3.86%
24 | C/C1=C/[C@@H](C)[C@H](O)[C@@H](O)/C=C/CC/C=C/C(=O)O[C@@H]1[C@H](C)C(=O)CCCC1CC(=O)NC(=O)C1 | 1.33%
25 | CN1CC[C@]2(c3cccc4c3N[C@H]3N(C)CC[C@@]43[C@]34CCN(C)[C@H]3Nc3ccccc34)c3ccccc3N[C@H]12 | 26.9%
26 | CC(=O)Oc1cc2c(c(OC(C)=O)c1C1CCc3cc(Cl)c(Cl)n31)C(=O)n1c-2cc(Cl)c1Cl (stereo unspecified) | -2.35%
27 | COc1cc2c(cc1OC)[C@@H](c1ccc3c(c1)OCO3)C(C)C(C)C2=O (stereo partly specified) | -1.68%
28 | C/C=C(/C)c1c(Cl)c(O)c(C)c2c1Oc1c(Cl)c(O)c(Cl)c(C)c1C(=O)O2 | -1.37%
29 | CC(C)C[C@@H]1c2c(O)c(C=O)c(O)c(C=O)c2O[C@]2(C)C=C[C@@H](C(C)C)C[C@H]12 | -1.18%
30 | C/C=C(/C)c1cc(O)c(C)c2c1Oc1cc(O)cc(C)c1C(=O)O2 | 1.02%
31 | CC(C)[C@]12CC[C@@]3(C)[C@H](C)CC[C@H](O)[C@@]3(CC1)c1cc3c(cc12)[nH]c1ccccc13 | 4.99%
32 | C[C@H]1C=C[C@H]2CCCC[C@@H]2[C@H]1C(=O)[C@H]1CC2=C(C(=O)O)CCN2C1=O | 2.51%
33 | C/C=C(/C)c1c(Cl)c(OC)c(C)c2c1Oc1c(Cl)c(O)c(Cl)c(C)c1C(=O)O2 | 4.04%
34 | C/C(=C\CC[C@@H](C)[C@H]1CC[C@]2(C)C3=CCC4C(C)(C)[C@@H](O)C[C@@H](O)[C@]4(C)C3[C@H](O)C[C@@]12C)CO (stereo partly specified) | 11.7%
35 | COC12OC1(C13OC1(OC)C(=O)c1cc4cc(C)oc(=O)c4c(O)c1C3O)C(O)c1c(cc3cc(C)oc(=O)c3c1O)C2=O (stereo unspecified) | 2.42%
36 | CO[C@H]1[C@@H](OC(=O)/C(C)=C\[C@@H]2O[C@@H]2[C@H]2O[C@H]2C)[C@H](O)[C@H](OCC23C[C@@H]4[C@H](C)CC[C@H]4C4(C=O)CC2C=C(C(C)C)C34C(=O)O)O[C@@H]1C (stereo partly specified) | 2.93%
